# ChEMBL document CHEMBL3988442, “University of Dundee, Small-Polar-MMV Screening Library” (2021)
# How the values were obtained:
# [1] = target: T1, Aspartate--tRNA(Asp/Asn) ligase (Mycobacterium tuberculosis (strain ATCC 25618 / H37Rv)) (UniProt P9WFW3); test: Assay for Asp RNA synthetase-1 from Mycobacterium tuberculosis; type: functional; design: scale not given: direction of the effect not stated beside the values; conditions: 30 µM; note: in the data most compounds retested in dose-response had high values
# T1 sequence (whole entry): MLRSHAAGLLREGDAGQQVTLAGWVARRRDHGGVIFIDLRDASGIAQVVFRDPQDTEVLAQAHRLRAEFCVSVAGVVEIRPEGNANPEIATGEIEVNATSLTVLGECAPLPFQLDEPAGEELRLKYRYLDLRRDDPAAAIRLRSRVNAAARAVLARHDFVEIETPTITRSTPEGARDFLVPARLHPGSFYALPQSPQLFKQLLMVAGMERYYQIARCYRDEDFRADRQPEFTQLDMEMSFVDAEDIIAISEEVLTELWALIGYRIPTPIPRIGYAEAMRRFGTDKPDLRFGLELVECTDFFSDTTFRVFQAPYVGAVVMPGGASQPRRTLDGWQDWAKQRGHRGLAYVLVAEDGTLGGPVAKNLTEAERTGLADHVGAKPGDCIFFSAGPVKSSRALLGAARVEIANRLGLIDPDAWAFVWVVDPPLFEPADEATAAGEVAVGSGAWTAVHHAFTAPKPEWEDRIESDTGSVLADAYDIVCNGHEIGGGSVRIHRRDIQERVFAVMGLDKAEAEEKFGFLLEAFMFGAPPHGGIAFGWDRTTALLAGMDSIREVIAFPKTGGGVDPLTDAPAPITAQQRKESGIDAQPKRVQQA
# [2] = target: Shiga toxin 2 (Escherichia coli O157:H7) (UniProt P09385+P09386); test: E. coli 0.157:H7 Shiga Toxin SOP - stx2 screening assay; type: functional; design: scale not given: direction of the effect not stated beside the values; conditions: 30 µM
Structure (SMILES),Percent Effect [1] [%],Percent Effect [2] [%]
O=S(=O)(CCNCc1ccc2c(c1)CCO2)N1CCOCC1,0.97,-25.2
CN(C)C(=O)CN1CCC2(CCCN(Cc3cccn3C)C2)C1=O (stereo not given),2.49,-13.9
CC(C)(C)C(=O)NS(=O)(=O)c1ccc(C#N)cc1C(F)(F)F,0.681,21.9
Cc1nc2c(c(NC3CC3)n1)CCN(C(=O)C(C)(C)O)CC2,3.74,-3.14
CC(C)(C)n1ncc2c1NC(=O)CC2c1ccsc1 (stereo not given),2.57,-10.8
COCCc1noc(CN2CCCC(Cn3nc(C)nc3C)C2)n1 (stereo not given),12.8,22.8
CCc1noc(CNc2ccc(C(=O)N3CCCC(C)C3)cc2C)n1 (stereo not given),-1.27,19.1
c1ccc(Cn2cc3c(n2)C(CNCc2ccco2)OCC3)nc1 (stereo not given),6.18,-26.1
Cc1cc(C)n(CC2CCCN2C(=O)Cc2c(C)noc2C)n1 (stereo not given),7.79,9.09
N#Cc1cc(NC(=O)c2ccccc2)ccc1N1CCC(O)CC1,-1.51,-18.7
O=C(Cc1c[nH]c2ccccc12)N1CCN(C(=O)c2ccoc2)CC1,7.22,-16.5
COCCC(=O)N1CCCC2(CCC(=O)N2CCOC)CC1 (stereo not given),0.751,-11.1
CCNC(c1cccnc1)c1ccc(F)c(F)c1 (stereo not given),-4.58,10.8
CNc1nc(CNC(=O)Nc2ccccc2-c2noc(C)n2)cs1,-2.92,13.1
Cc1cc(CNc2ccc(C(=O)N3CCCC(C)C3)cc2C)no1 (stereo not given),-2.25,11.6
CCc1nc(CN(C)C2CCN(Cc3ccc(C#N)cc3F)C2)no1 (stereo not given),-1.38,20.3
CCNc1cc2c(nn1)CCN(C(=O)c1ccnc(N(C)C)c1)C2,0.611,3.23
COCCn1cc2c(n1)C(CNCc1ccco1)OCC2 (stereo not given),3,-35.6
O=C(c1ccc(C2CCCO2)s1)N1CCS(=O)(=O)CC1 (stereo not given),3.74,-6.97
CCc1cnc(CN(C)C2CCN(CCS(C)(=O)=O)C2)o1 (stereo not given),0.585,-7.2
Cc1cc(NC(=O)CN2CCn3c(nnc3C(C)C)C2)no1,-3.23,-39.9
CN(Cc1ccncc1)C(=O)Nc1cnn(CC2CCCO2)c1 (stereo not given),2.49,-5.44
CN(Cc1nccn1CC(F)(F)F)C(=O)c1ccc(F)c(F)c1,2.69,0.723
O=C(Nc1ccnc(OC2CCOC2)c1)c1cc(F)ccc1F (stereo not given),-4.18,-63.1
CN(C)C(=O)C1CN(Cc2ccccc2)CCN(S(C)(=O)=O)C1 (stereo not given),-2.4,-6.7
